{
  "source": "the supplement of paper PMC11732987",
  "about": "“Enantioselective OTUD7B fragment discovery through chemoproteomics screening and high-throughput optimisation” (Communications Chemistry, 2025)",
  "assay_in_all_cases": "log2 ratio of Biotin-Ahx-Ub-VS probe labelling (fragment/DMSO); higher = less target engagement (more negative = stronger competition), active = hit call of the paper (q ≤ 0.05, log2 ratio ≤ -1)",
  "details_in_all_cases": "compound concentration: 200 uM; treatment time: 3 h",
  "key": {"OTUD6B": {"target": "T1, OTUD6B (UniProt Q8N6M0)", "T1 sequence (whole entry)": "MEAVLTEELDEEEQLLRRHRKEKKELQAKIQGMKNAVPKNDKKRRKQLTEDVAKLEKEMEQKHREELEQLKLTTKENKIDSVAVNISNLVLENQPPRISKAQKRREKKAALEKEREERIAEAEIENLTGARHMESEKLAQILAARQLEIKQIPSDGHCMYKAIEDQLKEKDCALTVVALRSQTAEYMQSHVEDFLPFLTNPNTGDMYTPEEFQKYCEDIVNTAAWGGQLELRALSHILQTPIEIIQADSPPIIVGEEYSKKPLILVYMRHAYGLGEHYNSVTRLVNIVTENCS", "summary_of_the_method": "(§1)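 HEK293T lysate (495 µg per sample, in Tris/CHAPS/IGEPAL buffer with protease inhibitors) was exposed in triplicate for 3 h to fragment at 200 µM or to vehicle, then to Biotin-Ahx-Ub-VS at 0.5 µM final for 1 h. Labelled DUBs were enriched on NeutrAvidin, digested with LysC and trypsin, and analysed by diaPASEF LC-MS/MS. Spectronaut label-free quantities were normalised to the global median, and values are average log2 ratios of fragment over vehicle from an unpaired t-test. Only proteins with ≥2 unique peptides were used.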"}, "OTUD7B": {"target": "T2, OTUD7B (UniProt Q6GQQ9)", "T2 sequence (whole entry)": "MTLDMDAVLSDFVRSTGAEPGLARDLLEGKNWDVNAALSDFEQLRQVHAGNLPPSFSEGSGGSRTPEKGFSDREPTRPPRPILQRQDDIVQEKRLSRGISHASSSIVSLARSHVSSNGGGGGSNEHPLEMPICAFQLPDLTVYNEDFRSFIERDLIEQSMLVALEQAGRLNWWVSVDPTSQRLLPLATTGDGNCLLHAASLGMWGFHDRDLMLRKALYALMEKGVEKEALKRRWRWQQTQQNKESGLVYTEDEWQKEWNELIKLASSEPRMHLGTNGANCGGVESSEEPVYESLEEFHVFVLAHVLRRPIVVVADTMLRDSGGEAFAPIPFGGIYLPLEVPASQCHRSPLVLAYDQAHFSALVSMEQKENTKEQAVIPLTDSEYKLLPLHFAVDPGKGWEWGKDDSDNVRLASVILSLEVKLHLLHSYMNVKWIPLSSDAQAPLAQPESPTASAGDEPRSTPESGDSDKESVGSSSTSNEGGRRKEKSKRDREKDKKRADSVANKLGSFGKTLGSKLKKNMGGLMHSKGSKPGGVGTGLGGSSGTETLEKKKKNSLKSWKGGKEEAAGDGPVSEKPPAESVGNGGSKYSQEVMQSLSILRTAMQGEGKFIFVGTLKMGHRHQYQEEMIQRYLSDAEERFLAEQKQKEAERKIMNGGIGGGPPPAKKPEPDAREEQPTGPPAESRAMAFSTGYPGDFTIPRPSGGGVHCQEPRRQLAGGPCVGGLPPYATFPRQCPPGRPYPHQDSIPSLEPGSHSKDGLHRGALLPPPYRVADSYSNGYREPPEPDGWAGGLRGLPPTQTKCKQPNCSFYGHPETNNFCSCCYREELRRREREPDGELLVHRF", "summary_of_the_method": "as §1"}, "PRPF8": {"target": "PRPF8 (UniProt Q6P2Q9)", "summary_of_the_method": "as §1"}, "PSMD7": {"target": "T3, PSMD7 (UniProt P51665)", "T3 sequence (whole entry)": "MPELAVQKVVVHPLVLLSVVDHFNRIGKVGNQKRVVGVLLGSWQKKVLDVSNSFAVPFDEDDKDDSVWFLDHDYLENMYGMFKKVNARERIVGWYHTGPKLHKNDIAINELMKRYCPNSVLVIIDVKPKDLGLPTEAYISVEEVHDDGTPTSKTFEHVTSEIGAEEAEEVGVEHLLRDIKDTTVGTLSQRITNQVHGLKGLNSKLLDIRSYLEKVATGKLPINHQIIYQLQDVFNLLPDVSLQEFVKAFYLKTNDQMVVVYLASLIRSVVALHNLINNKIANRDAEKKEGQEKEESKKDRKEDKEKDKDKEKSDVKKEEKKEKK", "summary_of_the_method": "as §1"}, "UCHL1": {"target": "UCHL1 (UniProt P09936)", "sequence (P09936 whole entry, looked up)": "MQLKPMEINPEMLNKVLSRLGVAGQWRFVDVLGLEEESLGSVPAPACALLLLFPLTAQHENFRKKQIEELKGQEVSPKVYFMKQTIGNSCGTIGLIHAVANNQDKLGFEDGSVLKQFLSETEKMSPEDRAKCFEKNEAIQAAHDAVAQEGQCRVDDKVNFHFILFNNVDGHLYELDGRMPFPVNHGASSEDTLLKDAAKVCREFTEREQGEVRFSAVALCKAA", "summary_of_the_method": "as §1"}, "UCHL3": {"target": "T4, UCHL3 (UniProt P15374)", "T4 sequence (whole entry)": "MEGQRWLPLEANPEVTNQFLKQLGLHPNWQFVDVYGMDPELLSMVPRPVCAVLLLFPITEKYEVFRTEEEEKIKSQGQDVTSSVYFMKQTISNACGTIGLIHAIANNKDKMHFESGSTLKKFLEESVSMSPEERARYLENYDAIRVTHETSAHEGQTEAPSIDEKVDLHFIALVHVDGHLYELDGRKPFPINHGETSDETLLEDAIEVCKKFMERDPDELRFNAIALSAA", "summary_of_the_method": "as §1"}, "UCHL5": {"target": "T5, UCHL5 (UniProt Q9Y5K5)", "T5 sequence (whole entry)": "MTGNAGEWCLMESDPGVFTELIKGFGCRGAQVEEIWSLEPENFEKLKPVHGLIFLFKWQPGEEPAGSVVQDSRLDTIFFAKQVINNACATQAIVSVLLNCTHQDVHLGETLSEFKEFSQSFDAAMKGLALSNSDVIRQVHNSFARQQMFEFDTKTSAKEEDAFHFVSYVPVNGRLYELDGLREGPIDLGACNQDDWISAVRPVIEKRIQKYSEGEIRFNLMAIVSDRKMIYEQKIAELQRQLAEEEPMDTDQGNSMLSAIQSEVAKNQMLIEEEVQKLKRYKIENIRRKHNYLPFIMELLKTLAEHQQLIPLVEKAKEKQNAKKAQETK", "summary_of_the_method": "as §1"}, "USP10": {"target": "USP10 (UniProt Q14694)", "sequence (Q14694 whole entry)": "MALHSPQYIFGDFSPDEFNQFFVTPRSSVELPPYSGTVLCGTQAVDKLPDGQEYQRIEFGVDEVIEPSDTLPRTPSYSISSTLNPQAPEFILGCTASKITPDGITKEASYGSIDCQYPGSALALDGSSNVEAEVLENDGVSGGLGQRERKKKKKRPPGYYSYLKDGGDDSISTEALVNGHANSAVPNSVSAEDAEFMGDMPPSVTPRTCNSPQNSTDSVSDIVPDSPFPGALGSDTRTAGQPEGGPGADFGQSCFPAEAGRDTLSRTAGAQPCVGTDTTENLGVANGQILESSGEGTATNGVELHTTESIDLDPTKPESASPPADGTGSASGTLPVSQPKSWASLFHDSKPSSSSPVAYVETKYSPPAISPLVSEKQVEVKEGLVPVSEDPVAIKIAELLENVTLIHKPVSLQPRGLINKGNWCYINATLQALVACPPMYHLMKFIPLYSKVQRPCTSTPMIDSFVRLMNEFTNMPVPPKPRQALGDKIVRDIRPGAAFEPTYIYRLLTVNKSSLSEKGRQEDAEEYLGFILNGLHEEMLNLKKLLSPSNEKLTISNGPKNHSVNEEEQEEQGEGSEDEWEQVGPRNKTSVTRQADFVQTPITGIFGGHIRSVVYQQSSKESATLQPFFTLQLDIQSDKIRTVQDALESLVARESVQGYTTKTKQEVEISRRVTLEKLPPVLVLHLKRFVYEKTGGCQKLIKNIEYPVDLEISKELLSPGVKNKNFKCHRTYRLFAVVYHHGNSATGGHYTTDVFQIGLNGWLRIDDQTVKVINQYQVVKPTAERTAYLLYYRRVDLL", "summary_of_the_method": "as §1"}, "USP15": {"target": "T6, USP15 (UniProt Q9Y4E8)", "T6 sequence (whole entry)": "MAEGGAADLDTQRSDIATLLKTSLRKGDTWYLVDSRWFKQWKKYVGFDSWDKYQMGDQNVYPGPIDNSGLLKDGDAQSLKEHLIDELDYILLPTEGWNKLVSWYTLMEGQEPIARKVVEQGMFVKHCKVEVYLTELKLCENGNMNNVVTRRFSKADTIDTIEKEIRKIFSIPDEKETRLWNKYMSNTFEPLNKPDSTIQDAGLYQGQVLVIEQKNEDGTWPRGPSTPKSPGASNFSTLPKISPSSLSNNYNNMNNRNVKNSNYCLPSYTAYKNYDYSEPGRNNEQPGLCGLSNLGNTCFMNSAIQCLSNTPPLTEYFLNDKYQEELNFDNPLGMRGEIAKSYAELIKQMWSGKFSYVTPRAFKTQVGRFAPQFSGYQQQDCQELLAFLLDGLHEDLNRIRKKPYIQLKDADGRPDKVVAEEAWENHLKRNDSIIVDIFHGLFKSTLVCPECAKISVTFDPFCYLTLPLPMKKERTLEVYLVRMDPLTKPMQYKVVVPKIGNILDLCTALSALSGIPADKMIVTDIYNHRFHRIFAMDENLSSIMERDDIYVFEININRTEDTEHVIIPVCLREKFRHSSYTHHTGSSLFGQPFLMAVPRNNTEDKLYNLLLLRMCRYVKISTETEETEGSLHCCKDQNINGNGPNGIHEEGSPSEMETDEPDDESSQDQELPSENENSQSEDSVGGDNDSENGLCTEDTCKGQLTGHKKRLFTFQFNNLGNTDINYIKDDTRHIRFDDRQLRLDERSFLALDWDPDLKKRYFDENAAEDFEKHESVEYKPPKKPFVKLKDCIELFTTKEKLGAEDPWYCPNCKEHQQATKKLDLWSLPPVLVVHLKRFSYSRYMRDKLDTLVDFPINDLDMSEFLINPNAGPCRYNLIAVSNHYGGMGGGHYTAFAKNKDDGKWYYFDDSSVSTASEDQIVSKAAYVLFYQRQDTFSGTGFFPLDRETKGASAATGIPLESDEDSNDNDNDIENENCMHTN", "summary_of_the_method": "as §1"}, "USP16": {"target": "USP16 (UniProt Q9Y5T5)", "sequence (Q9Y5T5 whole entry, looked up)": "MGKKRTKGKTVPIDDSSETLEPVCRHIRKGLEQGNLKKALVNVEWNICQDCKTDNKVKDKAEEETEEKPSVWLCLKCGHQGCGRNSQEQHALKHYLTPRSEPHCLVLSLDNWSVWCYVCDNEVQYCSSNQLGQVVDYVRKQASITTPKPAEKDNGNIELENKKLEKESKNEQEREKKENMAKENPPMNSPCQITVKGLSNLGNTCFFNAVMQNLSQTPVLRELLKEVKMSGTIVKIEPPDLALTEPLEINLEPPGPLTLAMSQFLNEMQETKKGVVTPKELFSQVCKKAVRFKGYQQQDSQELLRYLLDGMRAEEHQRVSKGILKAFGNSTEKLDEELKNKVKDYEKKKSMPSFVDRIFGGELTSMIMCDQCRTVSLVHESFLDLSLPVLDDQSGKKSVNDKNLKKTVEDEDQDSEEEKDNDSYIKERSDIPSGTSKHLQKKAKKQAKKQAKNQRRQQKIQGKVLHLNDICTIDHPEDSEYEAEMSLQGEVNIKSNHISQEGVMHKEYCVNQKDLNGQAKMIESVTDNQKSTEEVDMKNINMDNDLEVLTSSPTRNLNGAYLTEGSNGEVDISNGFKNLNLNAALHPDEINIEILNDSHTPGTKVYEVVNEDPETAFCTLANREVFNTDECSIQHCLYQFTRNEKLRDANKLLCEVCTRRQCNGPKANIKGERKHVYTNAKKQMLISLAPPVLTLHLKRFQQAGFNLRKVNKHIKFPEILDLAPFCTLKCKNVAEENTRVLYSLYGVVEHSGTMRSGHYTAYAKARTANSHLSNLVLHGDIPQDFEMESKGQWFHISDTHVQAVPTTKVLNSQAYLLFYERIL", "summary_of_the_method": "as §1"}},
  "note": "Unmarked numbers belong to inactive results.",
  "data": [
    {"smiles": "CN(CCc1ncc(Br)cn1)C(=O)CCl.Cl", "values": [
      {"measurement": "log2 ratio of Biotin-Ahx-Ub-VS probe labelling", "setting": "OTUD6B", "result": -0.311},
      {"measurement": "log2 ratio of Biotin-Ahx-Ub-VS probe labelling", "setting": "OTUD7B", "result": "-1.39 (active)"},
      {"measurement": "log2 ratio of Biotin-Ahx-Ub-VS probe labelling", "setting": "PRPF8", "result": -0.0479},
      {"measurement": "log2 ratio of Biotin-Ahx-Ub-VS probe labelling", "setting": "PSMD7", "result": -0.205},
      {"measurement": "log2 ratio of Biotin-Ahx-Ub-VS probe labelling", "setting": "UCHL1", "result": "-1.55 (active)"},
      {"measurement": "log2 ratio of Biotin-Ahx-Ub-VS probe labelling", "setting": "UCHL3", "result": 0.504},
      {"measurement": "log2 ratio of Biotin-Ahx-Ub-VS probe labelling", "setting": "UCHL5", "result": -0.318},
      {"measurement": "log2 ratio of Biotin-Ahx-Ub-VS probe labelling", "setting": "USP10", "result": -0.276},
      {"measurement": "log2 ratio of Biotin-Ahx-Ub-VS probe labelling", "setting": "USP15", "result": -0.463},
      {"measurement": "log2 ratio of Biotin-Ahx-Ub-VS probe labelling", "setting": "USP16", "result": -0.32}
    ]}
  ]
}
